From PubChem
HT1080-NT tox: qHTS for induction of synthetic lethality in tumor cells producing 2HG: qHTS for the HT-1080-NT fibrosarcoma cell line. HT-1080-NT fibrosarcoma viability, CellTiter-Glo ATP luminescence, 48 h. Potency, µM (top dose mostly 46.1 µM), most hits filed as cytotoxic. actives 1.6% (n = 360,000);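 further: NT is the 2HG producing partner of a matched IDH1 knockdown line; nearly all actives have a fitted effect of over 55% in size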
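Luminescent CellTiter-Glo readout after 48 hours of compound exposure at 37 degrees C defined viability of HT-1080-NT cells. Activity was normalized to DMSO wells and cell-free media wells; concentration-response curves were fitted and assigned curve classes.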
IL1B secr inh: qHTS for Inhibitors of Inflammasome Signaling: IL-1-beta AlphaLISA Primary Screen. THP-1 LPS/ATP IL-1B secretion, AlphaLISA, 16 h; active compounds read low. activity change, % at 57.5 µM. actives 4.7% (n = 360,000). AID 743279, 2014; in the data active means activity change below about -50%; inconclusive means mostly about -30% to -49%
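Secreted IL-1B measured by AlphaLISA bead assay after 16 h compound exposure of THP-1 cells; compounds (final up to 57.5 uM) added 1 h before LPS (250 ng/mL) and ATP (1.25 mM) stimulation; lower signal means less secretion.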
KB-3-1 tox: qHTS assay for MDR1-selective chemotherapeutics: Primary screen using the parental adenocarcinoma cell KB-3-1; AID 1347075, 2019; Potency, µM (highest dose often 46.1 µM), usual class: cytotoxic; actives 1.4% (n = 400,000); KB-3-1 viability, CellTiter-Glo ATP luminescence, 72 h; further: nearly all actives have a fitted effect of over 60% in size
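KB-3-1 parental drug-naive adenocarcinoma cells in DMEM/10% FBS, incubated 72 h at 37 C with pin-transferred compounds across a concentration series. Viability by CellTiter-Glo luminescence; concentration-response curves fitted after normalization.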
KB-V1 cytotox: qHTS assay for MDR1-selective chemotherapeutics: Primary screen using the drug-selected MDR subline cells KB-V1. KB-V1 MDR cells viability, CellTiter-Glo, 72 h. Potency, µM (highest dose often 46.1 µM), actives largely listed as cytotoxic. actives 3.4% (n = 400,000); further: nearly all actives have a fitted effect of over 60% in size
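qHTS viability screen in drug-selected KB-V1 MDR cells: 72 h compound treatment at 37 degrees C, ATP luminescence end point.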
HT1080 IDH1KD tx: qHTS for induction of synthetic lethality in tumor cells producing 2HG: qHTS for the HT-1080-IDH1KD cell line; actives 2% (n = 360,000); HT-1080 IDH1 knockdown viability, ATP luminescence, 48 h; Potency, µM (top dose mostly 46.1 µM), usual class: cytotoxic; AID 686971, 2013
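Knockdown cells (IDH1KD HT-1080) received compounds 2 h after plating at 750 cells/well and were kept 48 h at 37 °C in 5% FBS RPMI. A CellTiter-Glo luminescence read gave % activity for curve fitting.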
A number is an active result; . = inactive; ? = inconclusive; / = not tested or not shown; [ ] = dose if it differs, or a comment. In the library only some 8.8% were active in any assay of this set; here they are far more common. Unless noted, the call rests on the fitted dose curve; in most records, active means well fitted curve in the direction sought with a large enough effect; inconclusive means small, poorly fitted or top-dose-only effect, or another doubt; inactive means no such curve, though single readings can be large; an effect the other way counts as inactive or inconclusive.

SMILES	HT1080-NT tox	IL1B secr inh	KB-3-1 tox	KB-V1 cytotox	HT1080 IDH1KD tx
CC(=O)c1ccc(N2CCN(C(=O)Nc3ccc(Cl)cc3)CC2)cc1	.	.	.	?	.
Cc1ccccc1OCCNC(=O)CNC(=O)c1ccccc1O	.	.	.	16µM	.
CC(C)COc1ccc(/C(=N/O)c2ccccc2)cc1	?	-79	.	.	.[9.24 µM]
O=C(Nc1ccc(-c2nnc3n2CCCCC3)cc1)c1ccco1	.	.	.	?	.
CC(C)Oc1ccc(OCCNC2CCCC2)cc1	.	.	.	.	.
CS(=O)(=O)Nc1cccc(NC(=O)C2Cc3c(-c4ccco4)ccnc3O2)c1 (stereo unspecified)	18.4µM	.	?	.	?
O=C(Nc1ccccc1C(=O)NC1CC1)c1ccc([N+](=O)[O-])o1	.	-93.3	.	?	.
CC(C)(C)CC(C)(C)N=C1Nc2cc(Cl)c(Cl)cc2N[C@]12C[C@H]1CCCC(=O)N3CC[C@@H](C2)[C@@H]13	/	/	.	.	/
O=C(C[n+]1ccc(Cl)c2ccc(Cl)cc21)c1ccc(F)cc1	/	/	?	.	/
COc1cc2nc(N3CCCN(C)CC3)nc(NC3CCN(Cc4ccccc4)CC3)c2cc1OC	10µM	/	?	?	7.1µM
COC(=O)[C@@]1(Cc2ccc(F)cc2)[C@H]2c3cc(C(=O)N(C)C)n(CCF)c3C[C@H]2CN1C(=O)c1ccccc1	.	.	.	?	?
COc1ccc(S(=O)(=O)N2CCOCC2)cc1NC(=O)c1ccc(=O)[nH]c1	.	.	.	.	.
O=[N+]([O-])c1ccc(Cc2ccccn2)cc1	.	.	.	.	.
O=[N+]([O-])c1cnc(Nc2ccc(Cl)cn2)c([N+](=O)[O-])c1	.	-55.0	.	.	?
CCCCCCOC(=O)c1ccccc1NC(=O)/C=C/C(=O)O	.	-100	.	.	.
C#CCN(Cc1ccccc1)S(=O)(=O)C=C	.	-65	?	.	.
Cc1cccc(NC(=O)CC2C(=O)NCCN2C(=S)Nc2ccccc2)c1 (stereo unspecified)	.	-61	.	.	.
Cc1ccsc1C(=O)N1CC(=O)Nc2ccccc21	?	.	?	.	18µM
O=C(NCc1ccccc1)c1noc2c1CCCC2	?	.	?	?	?
CC(C)(C)NC(=S)N1CCC(C(=O)c2ccc(Cl)cc2)CC1	.	.	.	.	.
CN(C(=O)c1cc(-c2cccs2)nn1-c1ccccc1)C1CCS(=O)(=O)C1 (stereo unspecified)	.	.	.	.	.
CC(C)(C)c1ccc(/C=C/C(=O)Nc2cccnc2)cc1	?	-52	.	.	?
CCOC(=O)Nc1ccc2c(c1)ncn2C1CCCCC1	.	?	.	18.4µM	.
Cc1ccc(CN2C(=O)NC(Cc3c[nH]c4ccccc34)C2=O)cc1 (stereo unspecified)	.	.	.	?	.
C=CCn1c(C)cc(-c2csc(NC)n2)c1C	?	-96	?	.	.
SMILES	HT1080-NT tox	IL1B secr inh	KB-3-1 tox	KB-V1 cytotox	HT1080 IDH1KD tx
COc1cccc(CNC(=O)CCC2CCCN(c3cc(C)nc(N4CCCC4)n3)C2)c1 (stereo unspecified)	.	.	.	.	.
O=C1OC(c2ccccc2)(N(Nc2ccccc2)c2ccccc2)c2ccccc21 (stereo unspecified)	?	.	.	?	.
Cn1c(=O)n(-c2ccc(Br)cc2F)c(=O)c2sc3ccccc3c21	/	/	.	.	/
COc1ccc(S(=O)(=O)N2CCOc3ccccc32)cc1	?	.	.	.	13µM
CCCCC[C@H](C)N1C[C@H](COCc2ccccc2)Oc2cc(N3CC[C@H](N(C)C)C3)ccc2S1(=O)=O	?	?	?	21µM	21µM
NS(=O)(=O)c1ccc(NC(=O)/C=C/c2ccc(S(=O)(=O)NCc3ccco3)cc2)cc1	.	-52	.	.	.
O=[N+]([O-])c1ccc(C[n+]2cccc3ccccc32)cc1	.	.	.	.	.
O=S(=O)(CCSc1nc2ccccc2s1)c1nc2ccccc2s1	21µM	-100	?	?	21µM
CCOC(=O)c1c(-c2ccccc2)csc1NC(=O)CCN1C(=O)c2ccccc2C1=O	.	.	.	.	.
CCCN1CCc2c(sc(NC(=O)C3CCN(S(=O)(=O)c4cccs4)CC3)c2C(N)=O)C1	.	-62	.	.	.
COc1ccc(C(=O)NNC2=Nc3cccc4cccc2c34)cc1	.	.	.	?	.
COc1ccc(N=Nc2c(N)n[nH]c2N)cc1	.	-53	.	.	.
S=c1[nH]nc(COc2ccccc2)n1/N=C/c1ccc(Cl)c(Cl)c1	.	.	.	.	.
CCC(CC)NC(=O)c1cc2c(C)nn(Cc3ccccc3Cl)c2s1	.	.	?	15µM	?
CC(C)Oc1cccc(C(=O)Nc2ccc(-c3nc4cc(Cl)cc(Cl)c4o3)cc2)c1	/	/	.	.	/
Cc1cc(C(=O)N/N=C/c2cc(Br)cc([N+](=O)[O-])c2O)c2ccccc2n1	?	.	.	?	?
Cc1ccc(N(C(=O)c2cc3ccccc3oc2=O)C2C=CS(=O)(=O)C2)cc1 (stereo unspecified)	.	.	.	?	.
CN(C(=O)Cn1cc([N+](=O)[O-])ccc1=O)C1CCCCC1	.	.	.	.	.
Cc1ccc2nc(N3CC(=O)Nc4ccccc43)nc(-c3ccccc3)c2c1	18µM	.	.	?	16µM
O=C(/C=C/c1ccccc1)N1CCN(c2cccc(Cl)n2)CC1	.	.	.	18.4µM	.
CCCCN(C(=O)c1cc(S(=O)(=O)N2CCOCC2)ccc1N1CCOCC1)c1ccccc1	.	.	.	.	.
O=C(NCC1CCN(Cc2ccccc2F)CC1)Nc1cccc(Br)c1	?	-84	.	?	?
CC(Cc1ccc(O)c(O)c1)C(C)Cc1ccc(O)c(O)c1 (stereo unspecified)	.	-75	.	.	?
Cc1ccc(N(CC(=O)NCc2ccccn2)S(=O)(=O)c2ccccc2)cc1C	.	.	.	?	.
CCN(CC)CCNC(=O)c1ccc(NC(=O)c2cn(-c3ccc(F)cc3)nc2-c2cccc(OC)c2)cc1	23.1µM	-89.6	.	.	20.6µM
C[N+]1(CC(=O)c2ccc(-c3ccccc3)cc2)CCOCC1	/	/	.	.	/
Cc1cc(/C=N/n2c(COc3ccccc3C)nc3ccccc3c2=O)c(O)c([N+](=O)[O-])c1	?	.	.	.	?
